# Key:
# Experiment in all cases: PBM binding z-score (relative to random genomic background probes); higher = stronger binding; sequences stand for … in GC…GCGATTGACAGCGTAGAATGAAGG
# [1] = test system: FXR:RXRa (NR concentration 270 nM, RXRa partner concentration 90 nM)
# Outline: (§1)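 The probes on custom Agilent 4×180K protein-binding microarrays were double-stranded, with 34-nt variable regions bearing direct-repeat seeds, single-nucleotide variants, half-site ablations and random human genomic background sequences. Incubation lasted 1 h with ligand-free nuclear receptor dimers in PBS pH 7.4, 2% milk, 0.02% Triton X-100, 1 mM DTT, 0.2 mg/mL BSA and 0.4 mg/ml salmon testes DNA. Antibodies against each partner (one per run) detected bound dimers, and fluorescence scans were regression-normalized. Binding z-scores take the random background probes as reference.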
# [2] = test system: LXRa:RXRa (NR concentration 270 nM, RXRa partner concentration 90 nM)
# Outline: as §1
# [3] = test system: LXRa homodimer (NR concentration 270 nM)
# Outline: as §1
# [4] = test system: LXRb:RXRa (NR concentration 270 nM, RXRa partner concentration 90 nM)
# Outline: as §1
# [5] = test system: LXRb homodimer (NR concentration 270 nM)
# Outline: as §1
# [6] = test system: PPARa:RXRa (NR concentration 270 nM, RXRa partner concentration 90 nM)
# Outline: as §1
# [7] = test system: PPARg:RXRa (NR concentration 180 nM, RXRa partner concentration 90 nM)
# Outline: as §1
# [8] = test system: PPARg:RXRa 270nM:90nM, anti-RXR (NR concentration 270 nM, RXRa partner concentration 90 nM)
# Outline: as §1
# [9] = test system: PPARg:RXRa 30nM:10nM, anti-RXR (NR concentration 30 nM, RXRa partner concentration 10 nM)
# Outline: as §1
# [10] = test system: PPARg:RXRa 90nM:30nM, anti-RXR (NR concentration 90 nM, RXRa partner concentration 30 nM)
# Outline: as §1
# [11] = test system: PPARg:RXRa DBDmut IVT, anti-RXR (DBD mutation: RXRa K156A/R161A, NR concentration 270 nM, RXRa partner concentration 90 nM)
# Outline: as §1
# [12] = test system: PPARg:RXRa IVT, anti-PPARg (NR concentration 270 nM, RXRa partner concentration 90 nM)
# Outline: as §1
# [13] = test system: PPARg DBDmut:RXRa IVT, anti-PPARg (DBD mutation: PPARg1 K132A/R137A, NR concentration 270 nM, RXRa partner concentration 90 nM)
# Outline: as §1
# [14] = test system: PPARg DBDmut IVT, anti-PPARg (DBD mutation: PPARg1 K132A/R137A, NR concentration 270 nM)
# Outline: as §1
# [15] = test system: PPARg homodimer (NR concentration 180 nM)
# Outline: as §1
# [16] = test system: PXR:RXRa (NR concentration 270 nM, RXRa partner concentration 90 nM)
# Outline: as §1
# [17] = test system: PXR homodimer (NR concentration 270 nM)
# Outline: as §1
# [18] = test system: RARa:RXR (NR concentration 270 nM, RXRa partner concentration 90 nM)
# Outline: as §1
# [19] = test system: RARa homodimer (NR concentration 270 nM)
# Outline: as §1
# [20] = test system: RARb:RXRa (NR concentration 270 nM, RXRa partner concentration 90 nM)
# Outline: as §1
Sequence,PBM binding z-score [1],PBM binding z-score [2],PBM binding z-score [3],PBM binding z-score [4],PBM binding z-score [5],PBM binding z-score [6],PBM binding z-score [7],PBM binding z-score [8],PBM binding z-score [9],PBM binding z-score [10],PBM binding z-score [11],PBM binding z-score [12],PBM binding z-score [13],PBM binding z-score [14],PBM binding z-score [15],PBM binding z-score [16],PBM binding z-score [17],PBM binding z-score [18],PBM binding z-score [19],PBM binding z-score [20]
TCTGCTAGGTCAACGATGGTCAACTAATCTGCTA,3.62,3.21,0.113,2.15,0.0398,3.3,2.54,3.18,1.79,2.6,4.51,4.3,0.357,0.326,1.75,2.4,-0.851,2.39,-0.654,4.12
TTACCAAGGTGAAGGTAGTTGATCCCTCTGTAGA,0.475,0.286,-0.482,0.307,-0.931,1.44,0.324,1.29,0.219,0.784,2.05,2.3,-0.207,-0.0185,0.00789,0.456,-0.74,0.351,-0.156,1.35
CGTCCTAGGTCAAGGTCAGTGAAAGAGACTCGAA,5.87,4.07,0.811,3.5,0.178,4.87,4.31,4.45,1.48,3.5,3.53,4.08,0.311,0.279,3.52,3.4,0.941,4.02,1.1,5.01
AGAATGAGGTTATTCAGATCAGGGAATTGCGGTC,2.47,1.98,0.596,1.51,0.0526,3.31,1.58,1.96,0.851,1.27,3.18,2.64,0.879,0.0193,0.501,1.8,0.717,1.98,0.495,1.68
CCTAGCAGGCCAGGGCCACTCAAGCATTTCGCTT,-0.787,-0.944,-0.625,-1.04,-1.61,-0.638,-0.367,-1.16,-1.24,-1.48,-0.0979,-0.384,-1.54,-0.795,-0.711,-1.11,-0.775,-0.903,-0.897,0.21
ACTAGCAGGCCAAGCTTGGGTCACTCAAACAAAG,-0.0796,0.111,-0.692,0.455,-0.932,1.22,0.00964,0.21,-0.684,-0.194,1.14,0.724,-0.775,-0.566,0.296,0.742,-0.908,1.66,-1.21,1.77
AGAGTGAGGTTATACGTAGATCAGGGAAGAAAGT,2.32,2.18,0.433,2.06,0.71,2.91,1.11,1.19,0.329,0.849,0.49,0.769,1.06,0.722,1.66,1.39,1.28,1.65,1.14,1.78
TCTCGGAGGATACGAAAGGTCAGAGCTCGACATC,2.69,4.17,2.95,3.22,-0.148,3.68,1.75,3.37,2.63,3.04,1.32,1.03,-1.04,-0.436,2.71,3.67,0.308,4.51,0.99,3.69
GCTAGCAGGCCATTTGGGGCACTCAATGACGGGC,-0.254,-0.719,-0.424,-0.753,-0.89,-0.000395,0.377,-0.278,-0.304,-0.0904,1.12,0.8,-0.58,-1.74,-0.698,-0.594,-0.802,-0.159,-1.06,0.199
GCCGACAGGTGAAACGCAGGTAACTCAGGGTGGC,-0.479,0.0317,-0.662,-0.204,-1.11,0.797,0.421,-0.333,-0.664,-0.468,0.757,0.528,-0.976,-1.57,-0.704,-0.343,-0.71,0.331,-1.11,0.705
CAAACTAGGTCAAAGGTCACAGTCGAGCCAACCA,8.05,6.81,4.49,7.06,2.03,7.83,13.8,11.1,13.2,13.2,8.58,9.39,3.19,2.73,4.25,6.88,1.29,8.53,1.9,5.89
TGTTGTAGATCAAAGGTTAAGAAAGCCGAAGCCT,1.59,2.17,0.185,1.96,0.623,4.47,7.96,7.88,7.16,9.01,-0.0218,3.76,0.531,0.517,1.54,2.04,0.18,2.87,0.902,1.89
GCTCGGAGGACAAGGTCAGAGCGTTGTCCGTAGA,2.18,1.74,-0.229,1.46,-0.608,2.61,0.378,1.37,-0.49,0.635,-0.242,0.658,-1.14,-1.68,0.169,1.68,-0.131,2.07,-0.539,3.4
GATACTGGGTCAAGGCCAGAGTACGCGTATTGAT,2.37,1.21,-0.0541,1.22,-0.791,4.05,5.9,5.27,2.7,4.74,6.7,7.44,0.217,1.07,1.49,1.23,-0.00412,1.72,0.506,3.48
TCTAGTTGGTCAAAGGGCACACACTCGAAATGCG,1.38,1.56,0.344,1.48,0.0761,4.28,8.25,7.85,7.7,8.57,2.22,3.89,0.5,0.679,1.73,1.7,0.178,2.72,0.588,2.6
